# Hits are enriched below; roughly 1.3% of the tested compounds scored in any of these assays.
# COUP-TFII inh: NR2F2 (human) inhibition, primary screen | 370,000 tested, 0.7% active | HEK293T NGFI-A luciferase reporter, luminescence | inhibition, % at 8.6 µM;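 active = inhibition above a per-plate cutoff, mean inhibition of test wells between control levels plus 3 SD, cut at about 38% in these data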;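 note: cells cotransfected with COUP-TFII expression vector driving the NGFI-A reporter; 0% = median of COUP-TF2 test wells and 100% = reporter-only cells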
# Gli-Sufu antag: blocks Gli-Sufu signaling in a luciferase reporter; Sufu-KO-LIGHT fibroblasts, Gli luciferase reporter luminescence; inhibition, % at 5 µM; 340,000 tested, 0.74% active;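 active = inhibition above about 55%, limit read from the data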;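 note: 0% = DMSO-treated cells and 100% = wells with medium but no cells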
# NCOA1 inh: human NCOA1 inhibition; Q15788; HEK293 GAL4-SRC1 luciferase reporter, luminescence; inhibition, % at 3.6 µM; 360,000 tested, 0.12% active;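 active = inhibition above the campaign mean plus 3 SD, with each screening campaign given its own cutoff, cut at about 60% in these data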;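 note: 0% = DMSO treated cells and 100% = gossypol at 36 µM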
# NR5A2 inv ag: inverse agonists of human LRH-1 (NR5A2); 360,000 tested, 0.13% active; O00482; inhibition, % at 3.6 µM; HEK293T StAR-luciferase reporter, LRH-1 transfected, 24 h;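 active = inhibition above the mean inhibition of all tested compounds plus 3 SD, cut at about 73% in these data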;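 note: 0% = DMSO wells and 100% = reporter-only cells lacking LRH-1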
# NCOA2 inhibitor: human SRC2 (NCOA2) inhibition; 370,000 tested, 0.17% active; inhibition, % at 9 µM; HEK293 GAL4-SRC2 luciferase reporter, luminescence; Q15596;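 active = inhibition above the mean inhibition of all tested compounds plus 3 SD, set per campaign, cut at about 52% in these data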;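 note: 0% = DMSO treated cells and 100% = cells given Gossypol at 36 µM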
# Target sequence (Q15596 whole entry, looked up, the tested form may be a part): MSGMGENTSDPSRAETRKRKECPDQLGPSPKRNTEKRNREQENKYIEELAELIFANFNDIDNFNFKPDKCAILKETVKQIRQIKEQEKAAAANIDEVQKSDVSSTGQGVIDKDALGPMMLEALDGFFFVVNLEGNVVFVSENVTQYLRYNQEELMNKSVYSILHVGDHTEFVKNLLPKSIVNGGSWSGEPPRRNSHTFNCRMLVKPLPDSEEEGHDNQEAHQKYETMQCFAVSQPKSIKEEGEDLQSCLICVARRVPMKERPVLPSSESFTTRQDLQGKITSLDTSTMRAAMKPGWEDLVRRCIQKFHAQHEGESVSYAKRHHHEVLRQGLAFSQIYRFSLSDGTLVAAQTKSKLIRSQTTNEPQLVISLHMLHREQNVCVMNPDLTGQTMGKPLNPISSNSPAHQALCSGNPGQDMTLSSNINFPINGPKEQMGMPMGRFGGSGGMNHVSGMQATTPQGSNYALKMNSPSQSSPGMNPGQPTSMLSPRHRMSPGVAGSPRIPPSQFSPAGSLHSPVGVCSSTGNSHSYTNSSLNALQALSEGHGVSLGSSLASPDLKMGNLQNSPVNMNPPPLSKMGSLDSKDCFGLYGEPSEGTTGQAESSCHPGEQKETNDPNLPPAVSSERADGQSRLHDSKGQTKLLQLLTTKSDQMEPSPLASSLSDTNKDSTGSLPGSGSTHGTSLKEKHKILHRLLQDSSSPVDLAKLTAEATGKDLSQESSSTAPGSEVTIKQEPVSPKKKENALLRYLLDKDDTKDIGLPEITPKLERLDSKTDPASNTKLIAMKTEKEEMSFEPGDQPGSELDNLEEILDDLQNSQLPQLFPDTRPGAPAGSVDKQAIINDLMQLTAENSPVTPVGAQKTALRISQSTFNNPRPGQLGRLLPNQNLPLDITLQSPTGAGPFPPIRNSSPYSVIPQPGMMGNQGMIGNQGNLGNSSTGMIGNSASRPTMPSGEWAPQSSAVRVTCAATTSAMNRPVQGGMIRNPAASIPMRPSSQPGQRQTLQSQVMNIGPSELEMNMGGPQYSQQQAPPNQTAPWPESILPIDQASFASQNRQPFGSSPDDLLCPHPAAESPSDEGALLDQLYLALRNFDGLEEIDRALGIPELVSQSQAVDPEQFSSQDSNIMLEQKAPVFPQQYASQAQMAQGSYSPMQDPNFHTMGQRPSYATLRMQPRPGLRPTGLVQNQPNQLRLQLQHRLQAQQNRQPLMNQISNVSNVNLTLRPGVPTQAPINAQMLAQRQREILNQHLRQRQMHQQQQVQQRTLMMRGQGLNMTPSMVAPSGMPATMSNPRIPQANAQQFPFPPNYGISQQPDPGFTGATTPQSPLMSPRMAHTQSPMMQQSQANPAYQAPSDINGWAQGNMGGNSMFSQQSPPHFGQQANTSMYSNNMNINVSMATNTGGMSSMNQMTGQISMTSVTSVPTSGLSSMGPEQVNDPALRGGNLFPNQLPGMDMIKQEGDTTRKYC
# NCOA3 inh: inhibits human SRC3 coactivator. Q9Y6Q9. HEK293 GAL4-SRC3 luciferase reporter, luminescence. inhibition, % at 3.6 µM. 360,000 tested, 0.17% active;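 active = inhibition above a per-campaign cutoff, the mean of all compounds plus 3 SD, cut at about 60% in these data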;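 note: 0% = DMSO-treated cells and 100% = gossypol-treated cells at 36 µM; higher means less SRC3-driven luciferase light from the GAL4 reporter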
# Gli-Sufu confirm: Gli-SUFU antagonism confirmation, single concentration; Sufu-KO-LIGHT cells, Gli luciferase reporter, luminescence; shares compounds with Gli-Sufu antag; inhibition, % at 5 µM; AID 602428; 2,500 tested, 40% active;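 active = mean inhibition at 5 µM reaching about 45%, limit read from the data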;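 note: plate controls were DMSO-treated cells for no effect and wells lacking cells for full effect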
# Gli cytotox: cytotoxic in Gli-SUFU antagonist counter-screen; 2,500 tested, 32% active; shares compounds with Gli-Sufu antag; Sufu-KO-LIGHT cells cytotoxicity, ATP luminescence; cytotoxicity, % at 5 µM;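 active = mean cytotoxicity at 5 µM above about 25%, limit read from the data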;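 note: cells exposed to compound overnight for roughly 16 to 18 hours; plate controls were DMSO wells with cells for no effect and medium without cells for full effect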
# Wnt3a counter: counter-screen for Gli-SUFU antagonists: Wnt3a reporter inhibition; shares compounds with Gli-Sufu antag; Wnt-LIGHT cells, Wnt3a-driven luciferase reporter, luminescence; inhibition, % at 6.25 µM; 2,500 tested, 20% active; AID 651995;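 active = mean inhibition above about 25%, limit read from the data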
# Active calls of the source: *; / = no result shown.
SMILES,COUP-TFII inh,Gli-Sufu antag,NCOA1 inh,NR5A2 inv ag,NCOA2 inhibitor,NCOA3 inh,Gli-Sufu confirm,Gli cytotox,Wnt3a counter
Cn1c(N)c(C(=O)COC(=O)C2(c3cccc(F)c3)CCCC2)c(=O)n(C)c1=O,11,99*,5,-3,17,10,15,2,-7
Cc1cc(=O)oc(C)c1C(=O)NCCN1CCOCC1,1,72*,17,-2,23,6,28,-6,25*
CC(C)C1=CC2C3C(C(C(C)C)=CC(=O)[C@@]3(C)O)C1C(=O)C2(C)O (stereo partly drawn),6,/,/,/,-8,/,/,/,/
O=S(=O)(O)c1cccc2c(N=Nc3ccc(O)c4ncccc34)cccc12,/,12,1,3,/,13,/,/,/
CCOC(=O)C(C(=O)OCC)C(C)(C)/C(C)=N\Nc1ccc([N+](=O)[O-])cc1[N+](=O)[O-],8,55,-17,2,-3,8,34,29*,69*
O=C1CC[C@@]23CCCN2C(=O)CCCC3C1 (stereo partly drawn),19,55*,2,-1,-21,11,18,13,9
CN1c2ccccc2N(C)C1(C)c1ccccc1,5,61*,-11,13,-25,-5,/,/,/
Cc1cc(C)c2nc(N(CCCN(C)C)C(=O)c3ccc4c(c3)OCCO4)sc2c1,-14,71*,-5,-1,13,-3,13,20,-61
NNC(=O)c1csc(-c2cccc(C(F)(F)F)c2)n1,-4,95*,-3,19,8,18,23,2,-6
CSc1ccc(C2(O)Cc3cccc[n+]3C2c2ccccc2)cc1 (stereo not drawn),9,56*,-7,-23,20,-7,17,11,-29
COc1ccc(OCCC(=O)NCCN2CCOCC2)cc1,5,55,-1,8,-15,-13,21,16,-16
Cc1cc(Br)cn2c(Cc3cccc(Cl)c3)c(C3CCCCC3)nc12,13,/,/,/,27,/,/,/,/
Cc1ccc(C(=O)ONc2ccc(N=O)cc2)cc1,-1,65*,4,7,-10,10,7,4,-8
COc1cccc(NC(=O)CCS(=O)(=O)c2ccc3c(c2)oc(=O)n3C)c1,2,51,11,18,5,2,18,26*,-25
NC(=S)n1[nH]c(-c2ccc([N+](=O)[O-])cc2)c(N=Nc2ccc(O)cc2)c1=O,-15,3,-12,19,6,-6,/,/,/
C[C@H](O)[C@@H]1CN2CCc3ccc(-c4ccc5c(c4)OCO5)cc3[C@@H]2C[C@@H]1N(C)Cc1cc(Cl)cc(Cl)c1,-15,/,/,/,-4,/,/,/,/
CCOC(=O)C1=CN(Cc2ccco2)S(=O)(=O)N(CC)C1c1ccccc1 (stereo not drawn),11,53,2,4,-6,9,12,3,-10
CCOC(=O)C1=C(C)NC(C)=C(C(=O)OCC)C1c1ccc(C)o1,-13,59*,10,-1,14,10,17,27*,1
CC1=Nc2cccc3cccc(c23)N1C,10,70*,-22,-7,-6,13,89*,13,-19
Cc1nnc(C)c2c(C)n(-c3ccccc3)c(C)c12,-11,59*,-1,4,8,-36,37,14,-15
c1ccc(-c2cn(-c3ccccc3)c3[n+]2CCCS3)cc1,4,68*,-11,2,6,16,69*,33*,33*
COc1cc(/C=N/N(CCO)C2=NS(=O)(=O)c3ccccc32)cc(OC)c1OC,5,38,2,-1,-19,-16,/,/,/
Cc1ccc(-n2c(C)cc(C(=O)COc3cccnc3[N+](=O)[O-])c2C)cc1,19,35,20,35,35,35,/,/,/
CN(C)c1cccc2c(S(=O)(=O)NCC3CCN(C(=O)C(=O)c4cc5ccccc5o4)CC3)cccc12,6,/,/,/,-27,/,/,/,/
Cc1ccccc1NC(=O)c1onc2c1CCCC2,-38,56*,-77,-137,-40,-98,-93,12,-82
SMILES,COUP-TFII inh,Gli-Sufu antag,NCOA1 inh,NR5A2 inv ag,NCOA2 inhibitor,NCOA3 inh,Gli-Sufu confirm,Gli cytotox,Wnt3a counter
O=C(Cc1csc(Nc2nc(=S)[nH]c3ccccc23)n1)NCCCN1CCN(c2ccccc2F)CC1,11,86*,-19,15,-9,-3,37,21,-41
C=CCN=C1NC(c2cccc(Cl)c2)C(C(=O)OC)=C(C)N1Cc1cccc(C(F)(F)F)c1 (stereo not drawn),-8,/,/,/,4,/,/,/,/
CCOc1ccc(C2C=C(c3ccc(F)cc3)Nc3ncnn32)cc1 (stereo not drawn),-31,-38,-43,-63,-52,-64,/,/,/
CN(C(=O)c1ccc(NC(=O)Cc2cccc(NC(=O)C3CCCN(C(=O)C4CCCCC4)C3)c2)cc1)C1CCCC1 (stereo not drawn),12,-5,-5,-14,-20,4,/,/,/
CC(C)(C)n1nc(C2CC2)cc1NC(=O)Nc1ccccc1,-7,/,/,/,-27,/,/,/,/
COc1ccccc1-c1c(-c2ccc(O)cc2O)n[nH]c1C(F)(F)F,34,50,-2,15,13,17,63*,24,31*
COc1ccc(-c2cn(-c3ccc(SC(F)F)cc3)c3[n+]2CCC3)cc1OC,-5,2,5,18,-3,1,/,/,/
CCOC(=O)COc1ccc2c3c(c(=O)oc2c1C)CCC3,3,11,-23,-7,-20,-13,/,/,/
NS(=O)(=O)c1ccc(NC(=O)CSC2=NC(=O)C(c3ccccc3)C(=O)N2)cc1 (stereo not drawn),16,88*,-19,-3,-49,2,9,2,-11
COc1cccc(CNC(=O)[C@H]2CCCN2C(=O)[C@H]2CCCN2C(=O)c2ccc(OC(F)(F)F)cc2)c1,12,/,/,/,15,/,/,/,/
O=C(CN1C(=O)c2ccccc2C1=O)Nc1cccnc1,0,64*,6,-3,5,5,17,8,7
CC1(C)CC(=O)C=C(C2CC2)C1=O,-16,/,/,/,10,/,/,/,/
O=C(COC(=O)c1ccc(F)cc1F)Nc1cccc(S(=O)(=O)N2CCOCC2)c1,3,0,-6,4,-52,-11,/,/,/
O=C(N[C@H](C(=O)N1CCC[C@H]1C(=O)NC1CCCC1)C1CCCCC1)c1nccs1,-2,/,/,/,15,/,/,/,/
O=C(CCCN1C(=O)/C(=C/c2cccs2)SC1=S)NNC(=O)c1ccncc1,-18,2,2,18,13,10,/,/,/
CC(C)(C)c1ccc(-c2nnc(SCC(=O)Nc3ccccc3-c3ccccc3)n2Cc2ccco2)cc1,11,/,/,/,-20,/,/,/,/
